In PubChem BioAssay AID651610 (Broad Institute, 2012):
The whole screen tested about 360,000 compounds, of which about 3,900 (1.1%) were called active. For the sample, actives were picked, then their nearest neighbours and some compounds at random. A number with no mark means an inactive call.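 The calls were made as follows: active = mean replicate inhibition score of at least 50 and every replicate individually at or above 50; inconclusive = only one of the two criteria met; inactive = mean below 50 and not all replicates reaching 50.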

Test: inhibitors of HIV-1 Env-driven cell-cell fusion, primary screen, HeLa-JRFL effector, CEM21 target cells, luciferase (AID 651610);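 also: 0% = plate neutral controls and 100% = maraviroc near 300 nM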
Conditions: hits give high values; at 16.7 µM unless noted
Compound `Cc1noc(C)c1S(=O)(=O)Nc1ccc2c(c1)CC(=O)N([C@H](C)CO)C[C@H](C)[C@H](CN(C)S(=O)(=O)c1cn(C)cn1)O2` has an inhibition of -15.2%. `COc1ccccc1NC(=O)N[C@H]1CC[C@@H](CCn2cc(C3(O)CCCC3)nn2)O[C@@H]1CO` gave an inhibition of -2.19%. In the case of `CCCCn1c(SCC(=O)NCCc2ccc(OC)c(OC)c2)nc2c1c(=O)n(C)c(=O)n2C`, the inhibition is reported as 114% [at 12.3 µM] (active). For `C/C=C/c1cnc2c(c1)C(=O)N([C@@H](C)CO)C[C@@H](C)[C@H](CN(C)C(=O)c1cnccn1)O2`, the inhibition was 4.56%. `C[C@@H]1CN([C@@H](C)CO)C(=O)c2cc(-c3cncnc3)cnc2O[C@H]1CN(C)C(=O)c1cccc(F)c1` gave an inhibition of -6.88%. `COc1ccc(S(=O)(=O)N(C)C[C@@H]2OCCCC[C@@H](C)Oc3ccc(NS(=O)(=O)c4ccccc4)cc3C(=O)N([C@@H](C)CO)C[C@H]2C)cc1` showed an inhibition of -2.53%. `Cc1ccc(F)cc1S(=O)(=O)N[C@@H]1CCN(Cc2ccc(-c3ccccc3)cc2)C1` gave an inhibition of -7.12%. For `Cc1cc(C(C)(C)C)oc1C(=O)N(CC(=O)NC1CCCC1)Cc1ccc(Cl)cc1`, the inhibition was 73.7% [at 12.3 µM] (active). Compound `C[C@H](CO)N1C[C@H](C)[C@H](CN(C)C(=O)Nc2ccc(C(F)(F)F)cc2)Oc2ccc(NC(=O)Nc3ccccc3)cc2C1=O` has an inhibition of 15.8%. `Cc1ccc(S(=O)(=O)Nc2cccc3c2O[C@H](CN(C)S(=O)(=O)c2cn(C)cn2)[C@H](C)CN([C@H](C)CO)C3=O)cc1` gave an inhibition of -8.23%. For `C[C@H]1CN([C@@H](C)CO)C(=O)c2cccc(NS(=O)(=O)c3ccc(F)cc3)c2O[C@@H]1CN(C)CC1CC1`, the inhibition was -1.23%. For `CCC(=O)N[C@H]1CC[C@@H](CC(=O)NCc2cc(F)cc(F)c2)O[C@@H]1CO`, the inhibition was -5.23%. In the case of `CN(C(=O)CCN1C(=O)/C(=C/c2ccccc2F)SC1=S)C1CCS(=O)(=O)C1` (configuration not stated), the inhibition is reported as -6.28% [at 12.3 µM]. Compound `COc1cccc(-c2cnc3c(c2)C(=O)N([C@H](C)CO)C[C@H](C)[C@H](CN(C)C(=O)NC(C)C)O3)c1` has an inhibition of 7.31%. In the case of `C[C@@H]1CCCCO[C@@H](CN(C)CC2CCCCC2)[C@H](C)CN([C@H](C)CO)C(=O)c2cc(NC(=O)C3CCCCC3)ccc2O1`, the inhibition is reported as 68.4% (active). With `O=C1/C(=C\c2ccc([N+](=O)[O-])cc2)CS(=O)(=O)C/C1=C/c1ccc([N+](=O)[O-])cc1` the inhibition was 85.4% [at 12.3 µM] (active). For `C/C=C/c1cnc2c(c1)C(=O)N([C@H](C)CO)C[C@H](C)[C@@H](CN(C)C(=O)Nc1ccc(C(F)(F)F)cc1)O2`, the inhibition was 0.996%. In the case of `COC(=O)C1(C(=O)OC)C[C@H](c2ccccc2)N(Cc2ccccc2OC)[C@@H]1c1ccccc1`, the inhibition is reported as 84.1% [at 12.3 µM] (active). With `COc1cccc(S(=O)(=O)Nc2ccc3c(c2)[C@@H]2C[C@H](CC(=O)NC4CCCCC4)O[C@H](CO)[C@@H]2O3)c1` the inhibition was -12.8%. Compound `C[C@@H]1CN([C@@H](C)CO)C(=O)c2cc(N(C)C)ccc2O[C@H]1CN(C)Cc1ccc(C(F)(F)F)cc1` has an inhibition of 14.9%. In the case of `C[C@H]1CN([C@@H](C)CO)C(=O)c2ccccc2-c2ccccc2CO[C@H]1CN(C)S(=O)(=O)c1ccccc1C#N`, the inhibition is reported as 66.4% (active). For `COc1ccc2c3c([nH]c2c1)[C@H](CO)N(C(=O)Nc1ccc(F)cc1)CC31CN(S(=O)(=O)c2cccc(F)c2)C1`, the inhibition was -38.9%. Compound `CCCCC[C@@H]1C=C(C(=O)OCC)[C@H](c2ccccc2)N1S(=O)(=O)c1ccc(C)cc1` has an inhibition of -5.02% [at 12.3 µM]. `C[C@H](CO)N1C[C@H](C)[C@H](CN(C)C(=O)NC2CCCCC2)Oc2ccc(NC(=O)c3ccncc3)cc2CC1=O` gave an inhibition of -6.85%. With `C[C@H](CO)N1C[C@H](C)[C@H](CN(C)C(=O)Nc2ccc(C(F)(F)F)cc2)OCCCC[C@H](C)Oc2ccc(NC(=O)C3CCCCC3)cc2C1=O` the inhibition was 9.61%. `CCc1c(C)nc(SCC(=O)NC2CCCC2)[nH]c1=O` gave an inhibition of -1.14% [at 12.3 µM]. `Cc1ccc(S(=O)(=O)NCC[C@@H]2CC[C@H](NC(=O)c3ccccn3)[C@H](CO)O2)cc1` gave an inhibition of -12.9%. In the case of `Cc1ccc(S(=O)(=O)N(C)C[C@@H]2Oc3ncc(-c4cc5ccccc5o4)cc3C(=O)N([C@H](C)CO)C[C@@H]2C)cc1`, the inhibition is reported as 73% (active). `C[C@@H]1CN([C@@H](C)CO)C(=O)c2cc(NC(=O)Cc3ccccc3)ccc2O[C@@H](C)CCCCO[C@@H]1CN(C)C(=O)Nc1ccccc1` showed an inhibition of 34.3%. `C[C@H]1CCCCO[C@@H](CN(C)C(=O)Cc2ccccc2)[C@@H](C)CN([C@@H](C)CO)C(=O)c2cc(NC(=O)c3ccccc3)ccc2O1` gave an inhibition of -43.3%. In the case of `CC(C)CC(COCc1ccc(Cl)cc1)N1CCN(C(=O)c2ccc(C(F)(F)F)cc2)CCC1=O` (configuration not stated), the inhibition is reported as 65.7% [at 12.3 µM] (active). In the case of `COc1ccc(Nc2nc(NCc3ccco3)nc(N/N=C/c3ccccc3Cl)n2)cc1`, the inhibition is reported as -11.9% [at 12.3 µM]. Compound `CCOC1=C2[C@@H](CN(S(=O)(=O)c3ccc(C)cc3)[C@H]2c2ccccc2F)[C@H]2C(=O)N(Cc3ccccc3)C(=O)[C@H]2C1` has an inhibition of 12.3% [at 12.3 µM]. With `COC(=O)[C@]12C[C@H](CC(=O)NCCCCc3ccccc3)C(=O)N(Cc3ccc4c(c3)OCO4)C1=C[C@H](C(C)(C)C)O[C@@H]2C` the inhibition was -19.5% [at 12.3 µM]. For `C[C@H](CO)N1C[C@H](C)[C@H](CN(C)CC2CCCCC2)Oc2c(NC(=O)c3cnccn3)cccc2C1=O`, the inhibition was -9.66%. In the case of `CCOC(=O)c1c(NC(=O)CSc2cn(CC)c3ccccc23)sc2c1CCC2`, the inhibition is reported as 40.8% [at 12.3 µM]. Work on `COc1ccc(C(CNC(=O)COc2ccccc2OC)N2CCCCC2)cc1` (configuration not stated) yielded an inhibition of 1.58% [at 12.3 µM].
